The supplement of paper PMC12350171
Structures can show the parent of a compound that is named as a salt. A number with no mark means an inactive call.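 How the source made its calls: active = AUC significantly below DMSO controls by Student t-fit with adjusted P under 0.01; inactive = not significantly reduced.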

system: Haemophilus parainfluenzae; experiment: growth AUC normalised to DMSO control (fraction of control); higher = less growth inhibition, active = hit call of the paper; settings: 20 µM
In short: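 Hemin and NAD were added to the medium for Haemophilus parainfluenzae. All pathogens, after two anaerobic passages, were inoculated at a starting OD578 of 0.01 into pre-reduced mGAM plates with 20 μM compound and 1% DMSO under breathable seals, and OD578 was read hourly for 24 h in three biological replicates. AUC of each growth curve was obtained with the trapezoidal rule up to the exponential-to-stationary transition and normalised to DMSO controls from the same plate.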

Structure (SMILES)	growth AUC normalised to DMSO control
Nc1nc(Cl)nc2c1ncn2[C@H]1C[C@H](O)[C@@H](CO)O1 [Cladribine]	1.01
c1coc(CNc2ncnc3[nH]cnc23)c1 [Kinetin]	1.01
Nc1nc(N)c2nc(-c3ccccc3)c(N)nc2n1 [Triamterene]	0.935
CNCCCN1c2ccccc2CCc2ccccc21 [Desipramine hydrochloride]	0.979
C[N+]1(C)CCC(=C(c2ccccc2)c2ccccc2)CC1 [Diphemanil methylsulfate]	0.949
Cc1oncc1C(=O)Nc1ccc(C(F)(F)F)cc1 [Leflunomide]	0.978
